The entries come from a sample that favours hits as a whole.
CD40 NFkB inh = inhibitors of CD40-induced NF-kB signaling, primary screen, BL2 cells, luciferase reporter, single point | inhibition, % at 10 µM | CD40L-induced, 4 h | actives 0.94% (n = 83,000);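 active means mean inhibition of at least 50% with a set share of replicates also reaching that level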
Of the large screens only hits and unclear results are named; the others gave an inactive call; [ ] = dose if it differs, or a comment.

O=C(C1CCCCC1)N1C[C@@H]2[C@H](c3ccccc31)[C@@H](CO)N2CC1CCOCC1	none
C[C@@H]1CN([C@@H](C)CO)C(=O)c2c(c3ccccc3n2C)-c2ccccc2CO[C@@H]1CN(C)S(=O)(=O)c1ccc([N+](=O)[O-])cc1	none
O=c1onc(-c2ccccc2)c2ccccc12	none
Cc1ccc(C)c(C(=O)c2c(C)nc3sccn23)c1	none
O=C(NCC[C@@H]1CC[C@@H](NS(=O)(=O)Cc2ccccc2)[C@H](CO)O1)C1CCCC1	none
O=C(C[C@H]1C[C@@H]2c3cc(NC(=O)C4CCC4)ccc3O[C@@H]2[C@H](CO)O1)NCCc1ccccc1	none
O=C1CCSc2ccc(Cl)cc2N1Cc1ccccc1	none
c1ccn2cc(-c3ccc4c(c3)OCCO4)nc2c1	CD40 NFkB inh 66.8
COc1ccc(NC(=O)N2[C@@H]3CNC[C@H]2C3c2ccc(-c3ccc(F)cc3)cc2)cc1 (some centres not stated)	none
O=C(Nc1ccc(Cl)cc1)N1C[C@@H]2[C@H](c3ccccc31)[C@H](CO)N2CC1CCCC1	none
CC(=O)Nc1ccc([N+](=O)[O-])cn1	none
N#C[C@H]1[C@@H](c2ccc(C#Cc3ccccc3F)cc2)[C@@H](CO)N1C(=O)C1CC1	none
CC(C)C(Cl)=NOC(=O)Nc1ccc(S(N)(=O)=O)cc1	CD40 NFkB inh 112
C[C@@H]1CN([C@@H](C)CO)C(=O)c2ccccc2-c2ccccc2CO[C@@H]1CN(C)Cc1cccc(C(=O)O)c1	none
CCc1nc(N)c(C#N)c(-c2cccc3ccccc23)c1C	none
COc1ccc(-c2ccc(C3[C@@H]4CN(Cc5cccc(OC)c5)C[C@H]3N4)cc2)cc1 (some centres not stated)	none
OC(COCCC12CC3CC(CC(C3)C1)C2)CN1CCCC1 (configuration not stated)	none
CCCC(=O)O[C@]1(C(=O)CCl)[C@@H](C)C[C@H]2[C@@H]3CCC4=CC(=O)C=C[C@]4(C)[C@@]3(F)C(=O)C[C@@]21C	none
CCSc1nc2ccc(C)cc2cc1C#N	none
O=C(C[C@H]1C[C@H]2c3cc(NC(=O)Nc4ccccc4)ccc3O[C@H]2[C@@H](CO)O1)NCCN1CCCCC1	none
COC(=O)C[C@](O)(CCCC(C)(C)O)C(=O)O[C@@H]1C(OC)=C[C@]23CCCN2CCc2cc4c(cc2[C@H]13)OCO4	CD40 NFkB inh 92.3[25 µM]
C[C@H](CO)N1C[C@H](C)[C@H](CN(C)Cc2ccc(C(F)(F)F)cc2)OCc2ccccc2-c2ccccc2C1=O	none
COc1ccc(CC(=O)OCC(=O)NCc2ccco2)cc1	none
CC(=O)N1[C@@H]2Cn3c(ccc(C4=CCCC4)c3=O)[C@H]1[C@@H](C(=O)NC1CCCCC1)[C@@H]2CO	none
CC1(C)CC(=Cc2ccccc2[N+](=O)[O-])C(=O)c2ccccc21	none
CN(C)S(=O)(=O)c1ccc(NC(=O)Cn2ccsc2=N)cc1	none
O=C1C(=Cc2ccccc2[N+](=O)[O-])Cc2ccccc21	CD40 NFkB inh 50
Cc1ccc(NC(=O)c2ccc3c(c2)OCCO3)nc1	CD40 NFkB inh 64
C=CC(=O)N1C/C(=C/c2ccc(Cl)cc2)C(=O)/C(=C\c2ccc(Cl)cc2)C1	CD40 NFkB inh 93
C[C@@H]1CN([C@H](C)CO)C(=O)Cc2cc(NS(=O)(=O)c3ccc(F)cc3)ccc2O[C@@H]1CN(C)Cc1ccncc1	none
CN(C)/C=N/c1ncc(C(=O)c2ccc3ccccc3c2)s1	none
COCC(=O)N1[C@H](C#N)[C@H](c2ccccc2-c2cccc(F)c2)[C@H]1CO	none
C[C@H]1CN([C@@H](C)CO)C(=O)c2ccccc2-c2ccccc2CO[C@@H]1CN(C)S(=O)(=O)c1ccc(F)cc1	none
C[C@H]1CN([C@@H](C)CO)C(=O)c2c(c3ccccc3n2C)-c2ccccc2CO[C@@H]1CN(C)Cc1cccc(C(F)(F)F)c1	CD40 NFkB inh 61[25 µM]
Cc1cc(C(=O)COC(=O)CNC(=O)c2ccccc2)c(C)n1CC1CCCO1 (configuration not stated)	CD40 NFkB inh 58
CN(C)C(=O)C[C@@H]1CC[C@H]2[C@@H](COc3ccc(NC(=O)C4CCCC4)cc3C(=O)N2C)O1	none
CN1c2ccc(Br)cc2[C@@H]2[C@@H](CCN2C(=O)C2CCCC2)[C@@H]1CO	none
CO[C@@H]1CN(C)C(=O)c2cc(NC(=O)C3CCC3)ccc2OC[C@@H](C)N(Cc2cccnc2)C[C@@H]1C	none
O=C(C[C@H]1C[C@@H]2c3cc(NC(=O)Nc4ccccc4F)ccc3O[C@@H]2[C@@H](CO)O1)NC1CCCCC1	none
O=C([C@@H]1N[C@@H]2c3ccc(C4=CCCCC4)c(=O)n3C[C@@H]2[C@H]1CO)N1CCc2ccccc2C1	none
O=C(Cn1cnnn1)NCCc1ccc(Cl)cc1Cl	none
N#Cc1cccc(-c2ccc3c(c2)[C@H]2[C@H](CCN2C(=O)CN2CCOCC2)[C@@H](CO)N3)c1	none
CCN1[C@@H]2c3ccc(-c4cccnc4)c(=O)n3C[C@@H]2[C@@H](CO)[C@@H]1C(=O)NC1CCCCC1	none
N#C[C@H]1[C@H](c2ccccc2-c2ccccc2F)[C@H](CO)N1C(=O)C1CCC1	none
Cc1noc(C)c1NC(=O)N(C)C[C@@H]1OCc2ccccc2-c2ccccc2C(=O)N([C@@H](C)CO)C[C@@H]1C	none
CCN1CCN(C(=O)CN(C)S(=O)(=O)c2ccc(Cl)cc2)CC1	none
CN(C)S(=O)(=O)c1ccc(NC=O)cc1	CD40 NFkB inh 27
COc1cccc(C(=O)Nc2ccc3c(c2)OC[C@@H](C)N(C(=O)C2CCCC2)C[C@@H](C)[C@H](OC)CN(C)C3=O)c1	none
O=C(Nc1ccc(C(F)(F)F)cc1)Nc1ccc2c(c1)[C@H]1C[C@H](CC(=O)N3CCc4ccccc4C3)O[C@@H](CO)[C@H]1O2	none
CO[C@@H]1CN(C)C(=O)c2cc(NC(=O)NC(C)C)ccc2OC[C@@H](C)N(Cc2ccccc2)C[C@@H]1C	none
C[C@H](CO)N1C[C@H](C)[C@H](CN(C)C(=O)C2CC2)OCc2ccccc2-c2c(n(C)c3ccccc23)C1=O	none
Cc1ccc(S(=O)(=O)CC#CCOC(=O)c2ccc([N+](=O)[O-])cc2)cc1	CD40 NFkB inh 89
CN(C)c1ccc(C=c2c3cc(O)ccc3n3c2cc(-c2ccccc2)[n+]3C)cc1	CD40 NFkB inh 80.2
CCOC(=O)c1cc2c(=Cc3ccc(N(C)C)cc3)c3ccccc3n2[n+]1C	none
CC(=O)OCC=C1CCC2C3CCC4=CC(=O)CCC4(C)C3C(O)CC12C (configuration not stated)	none
CC(=O)NCCc1ccc(C(=O)COC(=O)c2cccs2)cc1	CD40 NFkB inh 77
CN(C)c1ccc(NC(=O)c2ccc3nc[nH]c3c2)cc1	none
N#C[C@H]1N[C@@H](CO)[C@H]1c1ccccc1	none
C[C@@H]1CN([C@@H](C)CO)C(=O)Cc2cc(NC(=O)Nc3ccc(C(F)(F)F)cc3)ccc2O[C@H]1CN(C)Cc1ccc2c(c1)OCO2	none
C[C@@H]1CN([C@@H](C)CO)C(=O)c2c(c3ccccc3n2C)-c2ccccc2CO[C@H]1CN(C)C(=O)Nc1cccc(Cl)c1Cl	none
O=[N+]([O-])c1ccc(C=CC=Cc2ccccc2)cc1	none
CCc1ccc(C(=O)COC(=O)CNC(=O)C2CCCCC2)cc1	CD40 NFkB inh 65.8
Clc1nc(CN2CCCCC2)nc2sc3c(c12)CCCC3	CD40 NFkB inh 55.2
CC(C)NC(=O)N(C)C[C@@H]1Oc2ccc(N)cc2CC(=O)N(C)C[C@@H]1C	none
Cc1ccc(NC(=O)CNC(=O)c2ccc(C)s2)nc1	none
COCC(=O)N1CCC2(CC1)CN(Cc1cc(F)ccc1F)[C@H](CO)c1c2c2ccc(OC)cc2n1C	none
Cc1ccc(-c2ccc(C3[C@@H]4CN(Cc5ccccc5)C[C@H]3N4)cc2)cc1 (some centres not stated)	none
COc1ccccc1NC(=O)Nc1ccc2c(c1)OCCO2	none
CCCNC(=O)[C@@H]1[C@@H](CO)[C@@H]2Cn3c(ccc(-c4cncnc4)c3=O)[C@H]1N2C(=O)Nc1ccccc1	none
